KinaseGlo FLuc: blocks Kinase-Glo luciferase, a counter-screen artifact; Q27757; Kinase-Glo luciferase, ATP luminescence, 8 min; Potency, µM (top dose mostly 38.3 µM), without a hit: at the top dose activity change, negative = inhibition, hits mostly inhibitors; 200,000 tested, 0.28% active; also: % is scaled to controls: 0 for no effect and ±100 for the full control effect; nearly all actives have a fitted effect of over 60% in size
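Luminescence was the read-out, taken after 8-minute incubation at ambient temperature. Luciferase turned over luciferin with 10 uM ATP in imidazole pH 7.2 buffer containing KCl, MgCl2, Tween 20 and BSA.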
Rab9 promoter act: Rab9 promoter activation | Potency, µM (titrated, usually from 9.22 µM), without a hit: top-dose activation, negative = inhibition, usual class: activators | AID 485297 | Huh7 Rab9 promoter-luciferase reporter, luminescence, 24 h | 320,000 tested, 2.8% active; also: % of control where 0% means no effect; nearly all actives have a fitted effect of over 60% in size
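Measured in stably transfected Huh7 cells bearing a Rab9 promoter–luciferase construct: 24 h compound treatment at 37 °C, followed by luminescence detection.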
FLuc modulator: counter-screen for miR-21 project: firefly luciferase inhibitors or activators. P08659. purified FLuc, Km substrates, luminescence inhibition. Potency, µM (doses to about 57.5 µM), for inactives: top-dose activity change, negative = inhibition, usual class: inhibitors. 360,000 tested, 6.9% active. AID 588342;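 also: plate controls were vehicle for no effect and reference inhibitor for full effect; nearly all actives have a fitted effect of over 55% in size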
Target sequence (P08659 whole entry, looked up): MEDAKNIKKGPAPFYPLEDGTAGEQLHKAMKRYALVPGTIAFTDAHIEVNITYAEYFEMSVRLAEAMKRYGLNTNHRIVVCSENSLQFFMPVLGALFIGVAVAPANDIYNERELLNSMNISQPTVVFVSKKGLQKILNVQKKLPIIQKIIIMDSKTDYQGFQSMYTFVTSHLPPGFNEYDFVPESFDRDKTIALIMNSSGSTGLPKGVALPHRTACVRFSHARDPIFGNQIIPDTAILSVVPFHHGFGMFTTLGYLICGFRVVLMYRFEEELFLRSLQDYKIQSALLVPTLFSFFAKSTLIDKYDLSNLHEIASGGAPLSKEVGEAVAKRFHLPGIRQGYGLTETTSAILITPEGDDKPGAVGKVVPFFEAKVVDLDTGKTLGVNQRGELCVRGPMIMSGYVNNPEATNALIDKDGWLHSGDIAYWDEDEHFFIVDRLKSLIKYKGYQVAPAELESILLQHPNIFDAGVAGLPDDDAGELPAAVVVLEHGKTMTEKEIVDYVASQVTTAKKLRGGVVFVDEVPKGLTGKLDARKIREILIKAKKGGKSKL
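Purified P. pyralis luciferase, 10 nM final, with Km-level 10 uM D-luciferin and 10 uM ATP in 50 mM Tris acetate pH 7.5, 10 mM Mg acetate, 0.01% Tween-20, 0.05% BSA; 6-point qHTS titration about 60 µM downward; luminescence read.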
ELG1 genotox: inducers of genotoxicity in HEK293T ELG1-luciferase cells. Potency, µM (top dose mostly 46 µM), for inactives: top-dose activity change, positive = activation, hits mostly activators. 330,000 tested, 1.3% active. HEK293T ELG1-luciferase reporter, luminescence, 16 h. AID 504466; also: % of control where 0% means no effect; nearly all actives have a fitted effect of over 60% in size
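Reporter readout depends on ELG1 protein level, which increases with genetic stress. After 16 hr compound exposure at 37 °C, luciferase activity was quantified using ONE-Glo.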
SMN2 splice enh: enhancers of SMN2 splice variant expression. HEK293 SMN2-luciferase splicing reporter, luminescence, 30-36 h. Potency, µM (top dose mostly 46.1 µM), inactives show top-dose activity change, positive = activation, actives largely listed as activators. 210,000 tested, 2.8% active. AID 1458; also: % of control where 0% means no effect; nearly all actives have a fitted effect of over 55% in size
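HEK293 cells carry an SMN2 minigene-luciferase reporter in which exon 7 inclusion puts luciferase in frame. Cells were seeded at 2000 cells/well, attached for 10-12 hours, then exposed to compounds for 30-36 hours at 37C before ONE-Glo luminescence.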
NPC1 prom act: NPC1 promoter activation. Huh7 NPC1 promoter luciferase reporter, 24 h. Potency, µM (titrated, usually from 9.22 µM), without a hit: top-dose activation, hits mostly activators. 320,000 tested, 2.4% active. AID 485313; also: % of control where 0% means no effect; nearly all actives have a fitted effect of over 60% in size
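Luminescence from an NPC1 promoter-driven luciferase reporter in stably transfected Huh7 cells was measured after 24 h compound treatment at 37 °C, followed by 10 min ambient incubation with luciferase detection reagent.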
* marks the source's active call; other numbers are inactive results; ? = inconclusive; nt = no result given. Hits are enriched below; roughly 7.5% of the tested compounds scored in any of these assays. Calls follow the shape of the dose curve; as a rule, active = well fitted curve in the direction sought with a large enough effect; inconclusive = small, poorly fitted or top-dose-only effect, or another doubt; inactive = no such curve, though single readings can be large; an effect the other way counts as inactive or inconclusive. Potency is read from the fitted curve at half-maximal effect.

SMILES	KinaseGlo FLuc	Rab9 promoter act	FLuc modulator	ELG1 genotox	SMN2 splice enh	NPC1 prom act
CC(=O)Nc1ccc(NC(=O)COC(=O)c2c3c(nc4ccccc24)CCN(Cc2ccccc2)C3)cc1	nt	6.5%	8.49µM*	-2.8%	nt	6.5%
c1ccc(-c2ccc(-c3nc(-c4ccncc4)no3)cc2)cc1	-16.5%	0.141µM*	0.601µM*	1.64µM*	?	?
O=C(Nc1ccc2c(c1)nc1n2CCOC1)c1ccco1	-15.0%	3.98µM*	13.5µM*	?	?	1.26µM*
CCN(CC)C(=O)Cn1c(=O)nc(-c2ccccc2F)c2cc(Cl)ccc21	nt	nt	-2.5%	nt	nt	nt
O=C(N/C=C/c1ccco1)Nc1cccc(Cl)c1	nt	19.2%	26.9µM*	-0.8%	nt	16.3%
O=C(c1ccco1)N1CCN(c2nc(-c3ccc(F)cc3)cs2)CC1	-3.0%	9.9%	23.9µM*	-3.9%	nt	-2.2%
Cc1ccc(CSc2nc3ccc(NC(=O)COc4ccccc4F)cc3s2)cc1	nt	nt	-11.5%	nt	nt	nt
CCOC(=O)C1=C(COC(=O)/C=C/c2ccc(O)c(OC)c2)NC(=O)NC1C (stereo unspecified)	nt	-5.3%	1.2%	3.1%	nt	0.1%
Nc1nc(N)nc(-c2cc(O)ccc2O)n1	nt	9.5%	-18.8%	-2.6%	nt	?
CN(/N=C/c1c[nH]c2ccccc12)c1cnn(-c2ccc(F)c(Cl)c2)c(=O)c1Cl	-2.4%	11.0%	13.5µM*	3.4%	8.0%	-1.3%
COC(=O)c1sccc1NC(=O)/C=C\c1ccc(Cl)cc1Cl	?	3.98µM*	?	8.0%	27.6%	?
C=CCSc1cc(C)nc2c(-c3ccccc3)cnn12	nt	3.55µM*	3.38µM*	?	nt	21.1%
CCOc1ccccc1NC(=O)Cn1c(=O)n(CCCC(=O)NCCOC)c(=O)c2cc(OC)c(OC)cc21	nt	nt	-2.9%	nt	-3.0%	nt
COc1ccc(NC(=O)c2sc3nc4c(cc3c2N)CCCCCC4)cc1OC	nt	nt	-2.3%	nt	0.9%	nt
C=CCn1c(SCC(=O)Nc2nccs2)nnc1-c1ccco1	-1.3%	-0.3%	5.3%	-0.1%	-7.3%	-2.4%
Cc1c(C(=O)OCC(=O)N2CCC(C)CC2)oc2ccccc12	nt	20.7%	?	?	nt	9.3%
COc1ccccc1CN1CCC(CNS(=O)(=O)c2cc(-c3onc(C)c3C)ccc2OC)CC1	nt	-1.0%	1.9%	3.3%	nt	-7.3%
Cc1ccc(NC(=O)CN(C)S(=O)(=O)c2ccc3c(c2)n(C)c(=O)c(=O)n3C)cc1C	nt	nt	-6.0%	nt	-1.9%	nt
COc1cc(C(=O)Nc2nnc(SCC(=O)NCC3CCCO3)s2)cc(OC)c1OC (stereo unspecified)	nt	2.6%	-0.9%	5.0%	nt	-5.2%
O=C(Nc1ccc(F)cc1F)c1csc(-c2cccs2)n1	-1.7%	?	6.75µM*	-5.2%	?	-0.1%
Cc1ccc(O)c(NC(=O)c2cc([N+](=O)[O-])ccc2Cl)c1	2.4%	-8.2%	-0.4%	-15.2%	-81.8%	-0.1%
c1ccc(-c2nc3ccccc3o2)nc1	-21.0%	?	?	?	?	?
O=C1C(Cc2ccccc2)Nc2ncnc(N3CCCCC3)c2N1Cc1ccc(Cl)cc1 (stereo unspecified)	nt	-4.0%	-1.2%	6.9%	nt	-1.7%
COc1ccc(Nc2ccc(OC)cc2)cc1	nt	?	19µM*	nt	nt	?
O=C(c1ccc(Cl)cc1)c1cnc(-c2ccc(Cl)cc2)s1	-4.3%	25.3%	1.7%	6.5%	?	15.8%
Cc1cccc(CC(=O)Nc2cccc(-c3nc4cccnc4s3)c2)c1	nt	nt	-1.7%	nt	nt	nt
CN(Cc1ccccc1)C(=O)c1c[nH]c2ccc(S(=O)(=O)Nc3ccccc3F)cc2c1=O	nt	nt	?	nt	5.0%	nt
O=C(/C=C/c1ccccc1Cl)Nc1ccncc1	1.5%	2.82µM*	4.26µM*	11.2%	17.2%	?
COc1cccc(/C=N/NC(=O)c2nc(-c3ccccc3)cc(-c3ccccc3)n2)c1	-5.9%	3.0%	2.39µM*	-9.0%	-18.3%	-2.1%
O=C(O)c1ccc(/C=N/NC(=O)c2cc(-c3cccs3)nc3ccccc23)cc1	0.2%	9.3%	6.01µM*	9.1%	4.0%	1.9%

Bioassay records (PubChem)
